From PubChem
An excerpt weighted towards active compounds, which were near 2.9% of everything screened.
Integrin act MD: qHTS for Activators of Integrin-Mediated Alleviation for Muscular Dystrophy; alpha7betagal myoblasts, beta-gal FDG fluorescence, 48 h; Potency, µM (titrated, usually from 38.3 µM), most hits filed as activators; actives 0.064% (n = 350,000); AID 624291, 2012; note: nearly all actives have a fitted effect of over 60% in size
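Alpha7betagal+/- myoblasts (passage 13) were plated 16-24 hr, then exposed to compounds (1:260 dilution of DMSO stock) for 48 hours at 37C. After MPER lysis, β-galactosidase reporter activity was read as FDG fluorescence (ex 480/em 540) after 30 minutes.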
D3 antag: qHTS of D3 Dopamine Receptor Antagonist: qHTS | D3R cells, DiscoveRx beta-arrestin luminescence, antagonist mode; stronger effect = lower value | max response, negative = inhibition, % | actives 2.5% (n = 360,000) | AID 652054, 2013; in the data active = max response below about -50%; inconclusive = no clear call, values can overlap the other calls
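Cells plated overnight at 1500 cells/well, then exposed to library compounds with dopamine controls for 90 minutes at 37 degrees C. DiscoveRx reagent added for 30–60 minutes at room temperature; luminescence read, quantitative HTS format.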
D3 ag: qHTS of D3 Dopamine Receptor Agonist: qHTS | D3R DiscoveRx beta-arrestin cells, luminescence, 90 min | max activation, % | actives 0.58% (n = 410,000); in the data active = max activation above about 30%
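Agonist-mode cell screen: cells plated at 1500/well and incubated overnight at 37 °C, then exposed to library compounds for 90 min at 37 °C. Detection reagent was added for 30–60 min at room temperature, and luminescence was read.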
IDH1 R132H inh: qHTS for Inhibitors of mutant isocitrate dehydrogenase 1 (IDH1): qHTS; Isocitrate dehydrogenase [NADP] cytoplasmic (Homo sapiens), O75874; IDH1-R132H enzyme, NADPH consumption, diaphorase/resazurin fluorescence; Potency, µM (doses to about 76.6 µM), actives largely listed as inhibitors; actives 0.093% (n = 390,000); note: nearly all actives have a fitted effect of over 65% in size
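IDH1-R132H (0.5 ug/mL) preincubated 30 min with compound, then NADPH (0.016 mM) and alpha-KG (2 mM) added; 80 min at RT, pH 7.5. Remaining NADPH coupled via diaphorase/resazurin to fluorescence (540/590 nm); concentration-response curves normalized to no-enzyme control.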
B2AR arrestin: qHTS assay of beta-arrestin-biased ligands of beta2-adrenergic receptor. Beta-2 adrenergic receptor (Homo sapiens), P07550. beta-arrestin recruitment to beta2AR, cell-based reporter. Potency, µM (series often up to 46.1 µM), hits mostly activators. actives 0.02% (n = 330,000). AID 492947, 2010; note: nearly all actives have a fitted effect of over 65% in size
Target sequence (P07550 whole entry, looked up): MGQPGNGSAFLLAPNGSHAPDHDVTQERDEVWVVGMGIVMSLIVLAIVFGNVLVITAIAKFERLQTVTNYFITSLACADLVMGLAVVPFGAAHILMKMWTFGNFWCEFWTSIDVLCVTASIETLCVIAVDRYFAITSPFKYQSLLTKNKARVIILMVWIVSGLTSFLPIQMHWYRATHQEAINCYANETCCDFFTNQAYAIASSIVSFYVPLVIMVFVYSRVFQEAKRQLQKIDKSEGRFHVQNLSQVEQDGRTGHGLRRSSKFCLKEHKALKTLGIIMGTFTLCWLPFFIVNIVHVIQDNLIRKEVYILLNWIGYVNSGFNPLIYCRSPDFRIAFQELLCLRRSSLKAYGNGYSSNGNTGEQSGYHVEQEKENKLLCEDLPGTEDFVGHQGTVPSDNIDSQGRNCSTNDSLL
Large screens that a line does not name were inactive. Unless noted, calls come from the whole dose curve; as a rule, active = well fitted curve in the direction sought with a large enough effect; inconclusive = small, poorly fitted or top-dose-only effect, or another doubt; inactive = no such curve, though single readings can be large; an effect the other way counts as inactive or inconclusive.

C=C(C)[C@@H]1CCC2(C(=O)O)CC[C@]3(C)[C@H](CC[C@@H]4[C@@]5(C)CCC(=O)C(C)(C)[C@@H]5CC[C@]43C)[C@@H]12 (some centres not stated)	none
Cc1ccccc1-c1nc(S(=O)(=O)c2ccc(Cl)cc2)c(NCCN2CCOCC2)o1	D3 antag inconclusive
COc1ccc(CNC(=O)Cn2c(=O)n3nc(-c4cccc(F)c4)nc3c3ccccc32)cc1OC	none (no result: Integrin act MD, D3 antag, B2AR arrestin)
Cc1ccc(C)c(NC(=S)NC(NC(=O)Cc2cccc3ccccc23)C(Cl)(Cl)Cl)c1 (configuration not stated)	D3 antag -50.3
CSCC[C@H](NC(=O)[C@H](Cc1ccccc1)n1c(=O)[nH]c2ccccc2c1=O)C(=O)N1CCC(C(=O)O)CC1	D3 ag 32
Cc1c(Cl)cccc1NC(=O)Cn1cc(C(=O)C2CCCCC2)c2ccccc21	none (no result: Integrin act MD, D3 antag, B2AR arrestin)
CCOc1ccc(C(=O)N/N=C/c2cc([N+](=O)[O-])cs2)cc1	none
O=C(NCc1ccncc1)C12CC3CC(CC(C3)C1)C2	none
COc1cc(/C=C/C(=O)N2C(=O)c3cccc(N)c3C2=O)cc(OC)c1OC	D3 antag -82.0
CC1(C)COCN1S(=O)(=O)c1ccc(C(=O)Nc2nnc(-c3ccc(Cl)s3)o2)cc1	none
CCc1cc2c(-c3ccccc3)cc(=O)oc2cc1OC(C)C(=O)NCC1CCC(C(=O)O)CC1 (configuration not stated)	D3 ag 43.6
CCc1n[nH]c(=S)n1/N=C/c1ccc(-c2ccc(Br)cc2)o1	D3 antag -146.5 (no result: B2AR arrestin)
COc1ccc(C[C@H]2CN3C(=NC[C@H]3C)N2CCNC(=O)c2ccc(C)c(Br)c2)cc1	D3 antag -57
C=CCc1cc(Cl)ccc1OCCNCCN1CCOCC1	D3 antag inconclusive
Cc1ccc(NC(=O)N2CCCC(c3ccccc3)C2)cc1 (configuration not stated)	D3 ag 34
CCCCC(=O)Nc1nnc(SCc2cc(=O)n3cc(C)ccc3n2)s1	none (no result: Integrin act MD, D3 antag, B2AR arrestin)
CCc1ccc(NC(=S)NC2CC3CCCC(C2)N3Cc2cccs2)cc1 (configuration not stated)	D3 antag -70
CCCCOc1ccc(S(=O)(=O)NC(=O)C2(C)CCN2C(=O)CCc2ccccc2)cc1 (configuration not stated)	D3 antag -50 (no result: Integrin act MD, IDH1 R132H inh, B2AR arrestin)
O=S(=O)(c1ccccc1)c1nc(-c2ccccc2Cl)oc1NCCCN1CCOCC1	D3 antag -71
COc1nnc(-c2ccc(N3CCCCC3)c(NC(=O)c3ccccc3)c2)c2ccccc12	none (no result: Integrin act MD, D3 antag, B2AR arrestin)
CCCCNC(=O)c1ccc2c(=O)n(Cc3ccc(OC)cc3)c(=O)[nH]c2c1	none (no result: Integrin act MD, D3 antag, B2AR arrestin)
CSc1ccc(CNCCCSc2ncccn2)cc1	D3 antag inconclusive
COc1ccc(N2C(=O)N3[C@H](c4cccc(C)c4)[C@@H]4C(=O)N(Cc5ccccc5)C(=O)[C@@H]4[C@]3(Cc3ccccc3)C2=O)cc1	D3 ag 31
COc1ccc(C(=O)NCCCN=C2NS(=O)(=O)c3ccccc32)cc1	D3 antag -75
CC(Oc1ccc(F)cc1)C(=O)Nc1nc(-c2ccccn2)cs1 (configuration not stated)	D3 antag -69
CCCCCSc1nc2sc3c(c2c(=O)n1-c1ccc(OC)cc1)CCN(C(C)=O)C3	IDH1 R132H inh inconclusive (no result: Integrin act MD, D3 antag, B2AR arrestin)
Cc1ccc(NC2=NCC(=O)N2Cc2ccccc2)c(C)c1	D3 ag 39
O=C(O)c1ccc(-n2c(-c3cc(C4CC4)[nH]n3)n[nH]c2=S)cc1	D3 antag inconclusive
COc1ccc(Nc2nc(NCc3ccco3)nc(N/N=C/c3ccccc3F)n2)cc1	Integrin act MD inconclusive, D3 antag -54
Cc1ccc(-n2ncc3c(Nc4ccc5c(c4)OCCO5)ncnc32)cc1C	D3 ag 48 (no result: Integrin act MD, D3 antag, B2AR arrestin)
CC(=O)Nc1c(C(=O)NCc2ccccc2)nnn1Cc1ccccc1	D3 antag -56
Cc1cccc(NC(=O)c2oc3ccc(S(=O)(=O)N4CCOCC4)cc3c2C)c1C	D3 ag 41
C/C=C/c1ccc(OCCCCN2CC(C)CC(C)C2)c(OC)c1 (configuration not stated)	D3 antag -74
O=C(Nc1ccccc1)Nc1cccc(C(F)(F)F)c1	none
COc1cccc(NC(=O)c2cnc(SCC(=O)N3CCOCC3)n(C)c2=O)c1	none (no result: Integrin act MD, D3 antag, B2AR arrestin)
CCc1ccc(-n2c(=O)c3cccnc3n2CC(=O)Nc2cc(F)ccc2F)cc1	none (no result: Integrin act MD, D3 antag, B2AR arrestin)
CCN(C[C@H]1N[C@@](Cc2ccccc2)(C(=O)OC)[C@H]2C(=O)N(Cc3ccccc3)C(=O)[C@@H]12)S(=O)(=O)c1ccccc1	D3 antag -72
C=C1c2c(Cl)ccc(O)c2C(O)=C2C(=O)[C@]3(O)C(O)=C(C(N)=O)C(=O)[C@@H](N(C)C)[C@@H]3[C@@H](O)[C@H]12	none (no result: Integrin act MD, D3 antag, IDH1 R132H inh, B2AR arrestin)
Cc1ccc(S(=O)(=O)CC(O)COc2ccc(F)cc2Cl)c(C)c1 (configuration not stated)	none
CCOc1ccc(NC(=O)CSc2ncc(-c3ccc(F)cc3)n2Cc2ccco2)cc1	none
COc1ccc(OC)c(/C(O)=C/C(=O)C(=O)Nc2ccccc2OC)c1	D3 antag -66.7
COc1ccc(CN2C3CCCC2CC(NC(=O)Nc2cccc(C)c2)C3)cc1 (configuration not stated)	D3 antag -77.6
O=c1[nH][nH]c(C(F)(F)F)c1C=NCc1ccc(Cl)cc1	D3 antag -84
O=C(c1[nH]c(C(F)(F)F)nc1-c1ccccc1)N1CCCN(Cc2ccc(F)cc2)CC1	none (no result: Integrin act MD, IDH1 R132H inh, B2AR arrestin)
COc1ccc(CCNC(=O)c2cc(-c3ccc(C)c(C)c3O)n[nH]2)cc1OC	none
CCN(CCO)Cc1cc(=O)oc2cc3c(cc12)CCC3	none
CCN1CCN(CC(O)COc2cccc(OC)c2)CC1 (configuration not stated)	none
CC(C)CN1C(=O)C(=O)N(CC(=O)c2ccc3c(c2)OCO3)C1=O	none
C/C(CC(=O)Nc1ccc(Cl)c(C(F)(F)F)c1)=N\NC(=O)c1cnccn1	Integrin act MD 4.47µM
OCCCNc1ncnc2c1ncn2[C@H]1CN(Cc2cccs2)C[C@@H](CO)O1	none (no result: Integrin act MD, IDH1 R132H inh, B2AR arrestin)
O=C(COc1ccccc1Cl)NCC1(N2CCOCC2)CCCCC1	none (no result: Integrin act MD, D3 antag, B2AR arrestin)
CN1CCN(C(=O)c2cc3nc(-c4ccc(F)cc4)cc(C(F)(F)F)n3n2)CC1	D3 antag -52.2
Cc1ccc(OCc2nc3ccccc3n2Cc2ccccc2Cl)cc1	none (no result: Integrin act MD, D3 antag, B2AR arrestin)
C=CCn1cc(-c2ccc(Cl)cc2)cc(C#N)c1=O	none
Cc1cc(OC(C)C(=O)NC2CCN(Cc3ccccc3)CC2)c2c(C)cc(=O)oc2c1 (configuration not stated)	D3 antag -62.0
CCN1C(=O)/C(=C\N2CCN(c3ccc(F)cc3)CC2)SC1=S	D3 ag 34.3
CC1(c2ccc(Cl)cc2)CC(C)(C)N(C(=O)c2cccc(F)c2)c2ccccc21 (configuration not stated)	none (no result: Integrin act MD, D3 antag, B2AR arrestin)
CCOC(=O)c1c(C)[nH]c(C)c1S(=O)(=O)N1CCCC(C(=O)N2CCN(c3cccc(Cl)c3)CC2)C1 (configuration not stated)	none (no result: Integrin act MD, D3 antag, B2AR arrestin)
Cc1cccc(NC(=O)CN2CCC(C(=O)c3ccc4c(c3)OCCO4)CC2)c1	none
CCOc1ccc(OCCC(=O)NNC(=O)c2ccncc2)cc1	none
